# From ChEMBL document CHEMBL1961873, “Compounds: GSK PKIS; Assays: Nanosyn kinase panel” (2012)
# Where “and” joins values, the source holds several entries; their conditions need not be identical. Equal values may be shown once.
# Experiments:
# [1] = molecular target: T1, Serine/threonine-protein kinase D2 (Homo sapiens) (UniProt Q9BZL6); conditions: at 1 µM;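 also: mean value of PRKD2 inhibition, from the GSK PKIS screening panel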
# T1 sequence (whole entry): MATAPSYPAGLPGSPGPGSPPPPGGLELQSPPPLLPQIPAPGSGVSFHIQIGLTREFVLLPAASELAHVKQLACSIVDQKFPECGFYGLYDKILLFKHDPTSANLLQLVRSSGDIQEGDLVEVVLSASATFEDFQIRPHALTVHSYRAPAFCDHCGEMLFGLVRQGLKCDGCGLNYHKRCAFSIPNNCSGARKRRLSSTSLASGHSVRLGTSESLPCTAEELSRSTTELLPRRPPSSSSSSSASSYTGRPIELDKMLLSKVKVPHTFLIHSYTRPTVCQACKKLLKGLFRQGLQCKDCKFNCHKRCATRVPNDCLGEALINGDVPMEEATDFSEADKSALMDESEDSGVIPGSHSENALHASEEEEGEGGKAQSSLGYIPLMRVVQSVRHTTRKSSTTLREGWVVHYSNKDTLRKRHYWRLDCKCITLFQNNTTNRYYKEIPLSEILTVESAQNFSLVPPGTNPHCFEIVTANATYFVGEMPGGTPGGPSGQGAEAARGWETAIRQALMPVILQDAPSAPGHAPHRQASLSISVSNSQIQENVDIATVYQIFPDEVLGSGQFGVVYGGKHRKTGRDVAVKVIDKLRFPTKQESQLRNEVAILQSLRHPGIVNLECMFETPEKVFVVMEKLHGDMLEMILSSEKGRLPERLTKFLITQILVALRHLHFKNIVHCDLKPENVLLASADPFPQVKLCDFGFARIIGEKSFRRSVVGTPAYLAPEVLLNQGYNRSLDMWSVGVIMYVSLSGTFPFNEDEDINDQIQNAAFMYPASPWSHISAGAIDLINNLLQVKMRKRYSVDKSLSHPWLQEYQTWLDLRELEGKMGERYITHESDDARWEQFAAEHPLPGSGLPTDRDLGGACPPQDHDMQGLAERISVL
# [2] = molecular target: T2, Serine/threonine-protein kinase D3 (Homo sapiens) (UniProt O94806); conditions: at 0.1 µM
# T2 sequence (whole entry): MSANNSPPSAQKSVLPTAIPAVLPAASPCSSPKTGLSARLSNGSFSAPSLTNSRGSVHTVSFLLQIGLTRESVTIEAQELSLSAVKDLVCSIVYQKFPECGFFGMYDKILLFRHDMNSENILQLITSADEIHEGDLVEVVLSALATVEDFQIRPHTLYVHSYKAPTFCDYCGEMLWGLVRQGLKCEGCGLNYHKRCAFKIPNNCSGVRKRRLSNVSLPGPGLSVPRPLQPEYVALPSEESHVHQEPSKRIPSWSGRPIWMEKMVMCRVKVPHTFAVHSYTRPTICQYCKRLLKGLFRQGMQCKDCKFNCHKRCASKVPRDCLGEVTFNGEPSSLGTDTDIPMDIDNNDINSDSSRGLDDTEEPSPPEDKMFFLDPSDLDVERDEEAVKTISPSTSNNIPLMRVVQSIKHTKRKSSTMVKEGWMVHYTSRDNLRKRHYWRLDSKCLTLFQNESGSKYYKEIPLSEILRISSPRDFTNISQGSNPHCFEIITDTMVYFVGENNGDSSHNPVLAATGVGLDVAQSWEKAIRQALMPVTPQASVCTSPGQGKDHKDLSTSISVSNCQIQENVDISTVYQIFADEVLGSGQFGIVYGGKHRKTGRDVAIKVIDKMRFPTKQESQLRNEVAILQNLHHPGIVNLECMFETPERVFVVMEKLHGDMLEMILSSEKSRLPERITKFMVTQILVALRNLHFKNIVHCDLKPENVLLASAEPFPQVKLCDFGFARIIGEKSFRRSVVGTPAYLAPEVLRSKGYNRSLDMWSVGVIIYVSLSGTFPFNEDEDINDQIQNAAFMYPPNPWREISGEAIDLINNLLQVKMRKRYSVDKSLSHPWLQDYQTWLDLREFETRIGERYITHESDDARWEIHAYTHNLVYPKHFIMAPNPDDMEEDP
# [3] = molecular target: T2, Serine/threonine-protein kinase D3 (Homo sapiens); conditions: at 1 µM
# [4] = molecular target: T3, cGMP-dependent protein kinase 1 (Homo sapiens) (UniProt Q13976); conditions: at 0.1 µM
# T3 sequence (whole entry): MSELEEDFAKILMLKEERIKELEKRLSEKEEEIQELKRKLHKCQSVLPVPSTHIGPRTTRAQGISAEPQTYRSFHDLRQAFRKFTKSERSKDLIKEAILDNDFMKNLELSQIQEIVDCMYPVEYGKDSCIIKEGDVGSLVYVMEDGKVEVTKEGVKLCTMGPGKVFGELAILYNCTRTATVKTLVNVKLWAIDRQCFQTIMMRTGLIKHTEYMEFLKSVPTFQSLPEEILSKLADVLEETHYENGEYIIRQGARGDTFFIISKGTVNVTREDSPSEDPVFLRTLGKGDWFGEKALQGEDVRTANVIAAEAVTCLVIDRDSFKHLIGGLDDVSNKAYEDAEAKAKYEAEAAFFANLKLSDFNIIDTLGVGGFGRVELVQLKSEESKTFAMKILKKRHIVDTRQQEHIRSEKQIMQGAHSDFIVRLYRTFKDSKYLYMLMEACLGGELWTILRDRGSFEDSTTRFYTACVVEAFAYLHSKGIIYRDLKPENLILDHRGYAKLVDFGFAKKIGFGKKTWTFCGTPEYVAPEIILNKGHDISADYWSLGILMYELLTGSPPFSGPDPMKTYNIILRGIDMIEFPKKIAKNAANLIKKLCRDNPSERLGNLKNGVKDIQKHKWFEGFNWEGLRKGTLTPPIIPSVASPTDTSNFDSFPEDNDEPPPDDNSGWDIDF
# [5] = molecular target: T3, cGMP-dependent protein kinase 1 (Homo sapiens); conditions: at 1 µM
# [6] = molecular target: T4, cGMP-dependent protein kinase 2 (Homo sapiens) (UniProt Q13237); conditions: at 0.1 µM
# T4 sequence (whole entry): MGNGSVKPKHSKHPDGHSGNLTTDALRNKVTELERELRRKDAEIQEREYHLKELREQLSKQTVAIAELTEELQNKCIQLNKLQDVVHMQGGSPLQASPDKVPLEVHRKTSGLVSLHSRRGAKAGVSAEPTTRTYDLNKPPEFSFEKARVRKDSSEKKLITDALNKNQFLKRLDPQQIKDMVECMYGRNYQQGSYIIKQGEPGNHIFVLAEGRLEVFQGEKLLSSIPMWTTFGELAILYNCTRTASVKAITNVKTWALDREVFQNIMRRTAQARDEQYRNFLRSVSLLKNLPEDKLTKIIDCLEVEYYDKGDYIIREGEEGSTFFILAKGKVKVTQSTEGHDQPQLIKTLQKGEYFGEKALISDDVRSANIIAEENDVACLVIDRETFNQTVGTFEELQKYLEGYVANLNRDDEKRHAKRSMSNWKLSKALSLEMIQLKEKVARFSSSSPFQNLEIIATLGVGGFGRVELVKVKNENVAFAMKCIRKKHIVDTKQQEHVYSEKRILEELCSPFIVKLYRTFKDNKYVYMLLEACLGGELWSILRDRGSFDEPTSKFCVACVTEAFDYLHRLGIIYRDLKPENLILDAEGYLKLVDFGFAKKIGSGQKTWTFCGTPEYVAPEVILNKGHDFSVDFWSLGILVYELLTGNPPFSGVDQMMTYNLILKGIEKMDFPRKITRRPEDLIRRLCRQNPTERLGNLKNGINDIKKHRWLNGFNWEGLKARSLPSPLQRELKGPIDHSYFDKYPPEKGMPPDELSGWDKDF
# [7] = molecular target: T4, cGMP-dependent protein kinase 2 (Homo sapiens); conditions: at 1 µM
# [8] = molecular target: T5, cAMP-dependent protein kinase catalytic subunit PRKX (Homo sapiens) (UniProt P51817); conditions: at 0.1 µM
# T5 sequence (whole entry): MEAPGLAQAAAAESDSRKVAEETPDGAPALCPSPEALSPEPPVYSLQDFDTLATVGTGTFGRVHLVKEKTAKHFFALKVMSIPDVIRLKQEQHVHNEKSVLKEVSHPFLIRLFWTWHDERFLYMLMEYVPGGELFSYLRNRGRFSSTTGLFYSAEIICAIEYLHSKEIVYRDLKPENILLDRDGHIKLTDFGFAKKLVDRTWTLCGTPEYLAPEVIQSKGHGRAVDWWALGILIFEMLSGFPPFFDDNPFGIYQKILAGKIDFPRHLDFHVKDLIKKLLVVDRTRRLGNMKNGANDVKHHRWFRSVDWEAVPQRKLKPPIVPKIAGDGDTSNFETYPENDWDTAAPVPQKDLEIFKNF
# [9] = molecular target: T5, cAMP-dependent protein kinase catalytic subunit PRKX (Homo sapiens); conditions: at 1 µM
# [10] = molecular target: Rho-associated protein kinase 1 (Homo sapiens) (UniProt Q13464); conditions: at 0.1 µM
# [11] = molecular target: Rho-associated protein kinase 1 (Homo sapiens) (UniProt Q13464); conditions: at 1 µM
# [12] = molecular target: Rho-associated protein kinase 2 (Homo sapiens) (UniProt O75116); conditions: at 0.1 µM
# [13] = molecular target: Rho-associated protein kinase 2 (Homo sapiens) (UniProt O75116); conditions: at 1 µM
# [14] = molecular target: Ribosomal protein S6 kinase alpha-1 (Homo sapiens) (UniProt Q15418); conditions: at 0.1 µM
# [15] = molecular target: Ribosomal protein S6 kinase alpha-1 (Homo sapiens) (UniProt Q15418); conditions: at 1 µM
# [16] = molecular target: Ribosomal protein S6 kinase alpha-3 (Homo sapiens) (UniProt P51812); conditions: at 0.1 µM
# [17] = molecular target: Ribosomal protein S6 kinase alpha-3 (Homo sapiens) (UniProt P51812); conditions: at 1 µM
# [18] = molecular target: Ribosomal protein S6 kinase alpha-2 (Homo sapiens) (UniProt Q15349); conditions: at 0.1 µM
# [19] = molecular target: Ribosomal protein S6 kinase alpha-2 (Homo sapiens) (UniProt Q15349); conditions: at 1 µM
# [20] = molecular target: Ribosomal protein S6 kinase alpha-6 (Homo sapiens) (UniProt Q9UK32); conditions: at 0.1 µM;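 also: reported value is the mean inhibition of RSK4, from the GSK PKIS kinase inhibitor screen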
# Ribosomal protein S6 kinase alpha-6 (Homo sapiens), sequence (Q9UK32 whole entry): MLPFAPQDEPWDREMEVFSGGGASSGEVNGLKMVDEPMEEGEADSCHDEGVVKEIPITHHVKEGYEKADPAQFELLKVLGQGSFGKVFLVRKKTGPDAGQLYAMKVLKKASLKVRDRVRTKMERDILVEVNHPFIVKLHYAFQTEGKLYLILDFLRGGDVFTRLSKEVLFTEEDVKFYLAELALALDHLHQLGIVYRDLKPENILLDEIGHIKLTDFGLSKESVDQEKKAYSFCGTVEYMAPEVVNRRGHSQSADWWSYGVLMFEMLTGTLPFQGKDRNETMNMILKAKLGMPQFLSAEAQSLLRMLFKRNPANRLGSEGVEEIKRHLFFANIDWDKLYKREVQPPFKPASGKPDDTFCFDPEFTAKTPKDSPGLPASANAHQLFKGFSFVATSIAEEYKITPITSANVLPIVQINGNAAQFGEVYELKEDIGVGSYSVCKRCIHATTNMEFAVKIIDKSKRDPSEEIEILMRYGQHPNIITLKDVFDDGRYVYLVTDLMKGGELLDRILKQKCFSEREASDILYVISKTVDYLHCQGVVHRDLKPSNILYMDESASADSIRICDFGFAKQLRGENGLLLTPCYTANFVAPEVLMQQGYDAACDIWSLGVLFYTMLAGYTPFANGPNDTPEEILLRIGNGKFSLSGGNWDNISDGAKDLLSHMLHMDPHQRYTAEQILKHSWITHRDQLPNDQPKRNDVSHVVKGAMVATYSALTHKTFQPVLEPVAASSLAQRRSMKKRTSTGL
# Ribosomal protein S6 kinase alpha-2 (Homo sapiens), sequence (Q15349 whole entry): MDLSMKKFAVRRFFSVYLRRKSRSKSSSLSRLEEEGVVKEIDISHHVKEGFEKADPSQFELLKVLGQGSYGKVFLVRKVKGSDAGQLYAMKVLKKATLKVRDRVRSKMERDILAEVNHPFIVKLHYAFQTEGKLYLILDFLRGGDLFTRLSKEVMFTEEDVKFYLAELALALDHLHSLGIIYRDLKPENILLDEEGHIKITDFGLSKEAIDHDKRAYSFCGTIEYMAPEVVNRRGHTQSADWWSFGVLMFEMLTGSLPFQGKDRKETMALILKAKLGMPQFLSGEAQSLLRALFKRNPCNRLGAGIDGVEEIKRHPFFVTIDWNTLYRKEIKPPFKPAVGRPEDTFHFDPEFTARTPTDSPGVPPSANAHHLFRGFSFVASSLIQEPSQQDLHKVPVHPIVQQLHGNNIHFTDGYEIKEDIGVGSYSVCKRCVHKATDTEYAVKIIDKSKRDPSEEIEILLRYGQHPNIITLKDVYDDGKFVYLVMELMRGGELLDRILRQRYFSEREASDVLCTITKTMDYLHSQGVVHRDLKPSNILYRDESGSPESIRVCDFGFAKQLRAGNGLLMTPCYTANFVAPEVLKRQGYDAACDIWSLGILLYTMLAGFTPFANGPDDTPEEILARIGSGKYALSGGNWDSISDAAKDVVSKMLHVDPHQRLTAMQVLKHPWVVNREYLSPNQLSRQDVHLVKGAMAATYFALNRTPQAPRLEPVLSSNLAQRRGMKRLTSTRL
# Ribosomal protein S6 kinase alpha-1 (Homo sapiens), sequence (Q15418 whole entry): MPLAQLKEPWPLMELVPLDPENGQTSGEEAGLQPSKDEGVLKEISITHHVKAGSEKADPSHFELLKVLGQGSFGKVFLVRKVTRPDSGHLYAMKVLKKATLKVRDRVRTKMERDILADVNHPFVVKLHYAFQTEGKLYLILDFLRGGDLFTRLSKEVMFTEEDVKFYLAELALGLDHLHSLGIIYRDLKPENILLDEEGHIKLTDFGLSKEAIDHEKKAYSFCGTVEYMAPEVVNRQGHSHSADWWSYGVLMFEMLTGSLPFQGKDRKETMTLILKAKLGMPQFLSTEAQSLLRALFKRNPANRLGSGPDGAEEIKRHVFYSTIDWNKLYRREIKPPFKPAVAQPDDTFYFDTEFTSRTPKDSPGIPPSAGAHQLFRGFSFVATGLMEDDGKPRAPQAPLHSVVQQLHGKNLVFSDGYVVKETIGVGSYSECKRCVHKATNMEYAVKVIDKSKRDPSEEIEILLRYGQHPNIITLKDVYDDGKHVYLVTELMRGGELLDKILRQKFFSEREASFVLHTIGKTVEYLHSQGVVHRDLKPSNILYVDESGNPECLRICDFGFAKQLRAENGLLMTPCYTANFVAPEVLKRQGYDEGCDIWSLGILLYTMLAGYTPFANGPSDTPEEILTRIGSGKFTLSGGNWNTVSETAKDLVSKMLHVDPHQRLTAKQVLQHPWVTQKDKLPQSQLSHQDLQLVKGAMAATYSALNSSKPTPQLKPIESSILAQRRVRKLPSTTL
# Rho-associated protein kinase 2 (Homo sapiens), sequence (O75116 whole entry, looked up): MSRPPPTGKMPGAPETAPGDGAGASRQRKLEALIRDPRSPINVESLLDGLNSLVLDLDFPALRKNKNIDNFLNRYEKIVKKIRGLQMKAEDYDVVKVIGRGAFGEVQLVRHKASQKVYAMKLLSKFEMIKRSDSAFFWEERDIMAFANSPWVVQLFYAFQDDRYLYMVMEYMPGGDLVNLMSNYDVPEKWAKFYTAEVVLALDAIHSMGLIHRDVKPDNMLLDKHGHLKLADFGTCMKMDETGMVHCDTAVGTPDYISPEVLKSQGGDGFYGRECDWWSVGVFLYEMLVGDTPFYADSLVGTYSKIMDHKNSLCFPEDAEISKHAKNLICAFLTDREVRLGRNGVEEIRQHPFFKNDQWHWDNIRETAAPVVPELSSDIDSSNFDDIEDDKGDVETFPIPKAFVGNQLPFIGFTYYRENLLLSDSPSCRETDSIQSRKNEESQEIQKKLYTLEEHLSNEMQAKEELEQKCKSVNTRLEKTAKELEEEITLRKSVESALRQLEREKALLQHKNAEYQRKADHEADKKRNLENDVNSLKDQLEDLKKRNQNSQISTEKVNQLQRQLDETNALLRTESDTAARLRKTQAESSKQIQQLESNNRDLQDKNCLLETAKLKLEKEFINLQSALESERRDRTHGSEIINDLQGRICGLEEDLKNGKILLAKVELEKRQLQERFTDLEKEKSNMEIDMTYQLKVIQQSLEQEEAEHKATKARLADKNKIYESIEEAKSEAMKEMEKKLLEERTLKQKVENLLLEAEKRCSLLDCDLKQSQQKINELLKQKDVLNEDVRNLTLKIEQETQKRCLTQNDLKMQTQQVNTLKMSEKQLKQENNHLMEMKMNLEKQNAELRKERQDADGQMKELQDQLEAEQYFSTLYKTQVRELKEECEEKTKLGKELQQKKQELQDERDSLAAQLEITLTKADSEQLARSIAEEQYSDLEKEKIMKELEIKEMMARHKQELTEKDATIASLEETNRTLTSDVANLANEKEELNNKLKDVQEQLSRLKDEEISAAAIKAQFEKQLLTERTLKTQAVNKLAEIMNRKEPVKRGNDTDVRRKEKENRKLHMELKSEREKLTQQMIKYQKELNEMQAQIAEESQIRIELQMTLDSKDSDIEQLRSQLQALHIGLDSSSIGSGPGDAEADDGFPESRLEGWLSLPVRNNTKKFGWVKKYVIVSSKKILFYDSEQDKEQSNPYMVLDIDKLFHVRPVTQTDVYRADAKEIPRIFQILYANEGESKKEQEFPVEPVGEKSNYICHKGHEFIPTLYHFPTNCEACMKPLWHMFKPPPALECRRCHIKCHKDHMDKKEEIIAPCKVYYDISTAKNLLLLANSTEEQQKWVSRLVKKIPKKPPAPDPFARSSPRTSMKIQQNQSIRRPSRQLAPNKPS
# Rho-associated protein kinase 1 (Homo sapiens), sequence (Q13464 2-1354 limits assumed): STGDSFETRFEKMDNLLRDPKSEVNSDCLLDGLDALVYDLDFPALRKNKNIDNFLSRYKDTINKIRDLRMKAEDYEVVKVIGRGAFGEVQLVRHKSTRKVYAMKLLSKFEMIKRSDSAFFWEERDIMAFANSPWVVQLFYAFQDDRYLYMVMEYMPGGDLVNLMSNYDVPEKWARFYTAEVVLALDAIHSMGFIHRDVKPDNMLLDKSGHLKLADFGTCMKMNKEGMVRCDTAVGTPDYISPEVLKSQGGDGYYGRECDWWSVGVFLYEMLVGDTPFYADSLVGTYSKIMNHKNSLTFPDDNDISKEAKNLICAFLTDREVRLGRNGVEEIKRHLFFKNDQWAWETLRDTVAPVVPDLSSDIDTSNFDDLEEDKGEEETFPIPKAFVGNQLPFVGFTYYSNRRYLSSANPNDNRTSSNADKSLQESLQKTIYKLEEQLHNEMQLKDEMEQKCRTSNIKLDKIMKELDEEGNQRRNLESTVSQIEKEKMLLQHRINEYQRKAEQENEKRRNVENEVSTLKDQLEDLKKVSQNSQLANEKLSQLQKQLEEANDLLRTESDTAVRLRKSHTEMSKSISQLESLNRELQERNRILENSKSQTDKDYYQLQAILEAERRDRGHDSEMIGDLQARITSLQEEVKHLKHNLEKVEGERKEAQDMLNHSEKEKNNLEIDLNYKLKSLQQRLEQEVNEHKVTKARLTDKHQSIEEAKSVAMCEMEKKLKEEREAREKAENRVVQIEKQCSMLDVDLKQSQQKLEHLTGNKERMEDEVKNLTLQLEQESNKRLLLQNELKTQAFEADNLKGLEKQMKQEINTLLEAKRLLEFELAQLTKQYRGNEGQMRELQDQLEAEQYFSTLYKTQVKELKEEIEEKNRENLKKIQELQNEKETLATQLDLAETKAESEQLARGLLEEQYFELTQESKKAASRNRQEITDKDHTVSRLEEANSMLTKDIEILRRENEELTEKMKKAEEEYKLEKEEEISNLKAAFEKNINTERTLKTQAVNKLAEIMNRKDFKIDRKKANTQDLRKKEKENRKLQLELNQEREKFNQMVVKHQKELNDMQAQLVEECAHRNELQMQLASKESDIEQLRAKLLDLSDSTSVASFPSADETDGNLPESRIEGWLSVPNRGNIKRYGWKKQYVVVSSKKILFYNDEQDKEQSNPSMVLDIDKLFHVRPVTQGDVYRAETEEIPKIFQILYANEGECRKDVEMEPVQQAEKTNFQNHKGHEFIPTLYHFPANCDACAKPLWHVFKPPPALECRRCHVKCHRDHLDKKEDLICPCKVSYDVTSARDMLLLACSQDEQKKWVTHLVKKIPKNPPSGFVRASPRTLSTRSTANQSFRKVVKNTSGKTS
smiles,measurement,setting,value
FC(F)(F)CNc1nccc(-c2cnn3ncccc23)n1,inhibition,[1],2.13%
same,inhibition,[2],2.29%
same,inhibition,[3],3.81%
same,inhibition,[4],1.02%
same,inhibition,[5],1.12%
same,inhibition,[6],2.48%
same,inhibition,[7],2.8%
same,inhibition,[8],1.1%
same,inhibition,[9],0.78%
same,inhibition,[10],-0.46%
same,inhibition,[11],-0.11%
same,inhibition,[12],1.53%
same,inhibition,[13],0.94%
same,inhibition,[14],-0.21%
same,inhibition,[15],1.24%
same,inhibition,[16],1.65%
same,inhibition,[17],2.69%
same,inhibition,[18],0.89%
same,inhibition,[19],1.84%
same,inhibition,[20],0.72%
Nc1ncnc2occ(-c3ccc(NC(=O)Nc4cc(C(F)(F)F)ccc4F)cc3)c12,inhibition,[1],1.3% and 0.14%
same,inhibition,[2],2.15% and -1.96%
same,inhibition,[3],1.95% and -2.28%
same,inhibition,[4],2.47% and 0.31%
same,inhibition,[5],1.42% and 0.75%
same,inhibition,[6],1.4% and 0.27%
same,inhibition,[7],2.16% and 1.02%
same,inhibition,[8],0.81% and 0.1%
same,inhibition,[9],-1.13% and -0.05%
same,inhibition,[10],1.07% and 0.31%
same,inhibition,[11],10.2% and 6.77%
same,inhibition,[12],7.01% and 2.27%
same,inhibition,[13],40% and 27.8%
same,inhibition,[14],9.06% and 4.67%
same,inhibition,[15],46.6% and 34.2%
same,inhibition,[16],3.22% and 1.04%
same,inhibition,[17],22.5% and 15.8%
same,inhibition,[18],9.18% and 5.3%
same,inhibition,[19],51.1% and 37.7%
same,inhibition,[20],-2.74% and 0.37%
c1cnn2ncc(-c3ccnc(NCCCN4CCOCC4)n3)c2c1,inhibition,[1],5.4%
same,inhibition,[2],3.94%
same,inhibition,[3],5%
same,inhibition,[4],3.07%
same,inhibition,[5],8.93%
same,inhibition,[6],3.44%
same,inhibition,[7],4.91%
same,inhibition,[8],1.06%
same,inhibition,[9],3.97%
same,inhibition,[10],2.01%
same,inhibition,[11],4.7%
same,inhibition,[12],4.49%
same,inhibition,[13],4.16%
same,inhibition,[14],1.74%
same,inhibition,[15],4.45%
same,inhibition,[16],0.98%
same,inhibition,[17],2.86%
same,inhibition,[18],1.93%
same,inhibition,[19],3.97%
same,inhibition,[20],-0.14%
COc1cccc(Nc2nccc(-c3cnn4ncccc34)n2)c1,inhibition,[1],37.4%
same,inhibition,[2],4.36%
same,inhibition,[3],41.4%
same,inhibition,[4],5.54%
same,inhibition,[5],37.6%
same,inhibition,[6],1.94%
same,inhibition,[7],14.5%
same,inhibition,[8],-0.56%
same,inhibition,[9],-0.01%
same,inhibition,[10],-0.95%
same,inhibition,[11],6.3%
same,inhibition,[12],2.21%
same,inhibition,[13],15.4%
same,inhibition,[14],0.64%
same,inhibition,[15],4.33%
same,inhibition,[16],-0.39%
same,inhibition,[17],2.48%
same,inhibition,[18],-0.61%
same,inhibition,[19],2.4%
same,inhibition,[20],-1.37%
CNC(=O)c1ncccc1Nc1nc(Nc2cc3c(cc2OC)CCCN3C(=O)CN(C)C)nc2[nH]ccc12,inhibition,[1],41.6%
same,inhibition,[2],9.65%
same,inhibition,[3],55.3%
same,inhibition,[4],1.9%
same,inhibition,[5],7.42%
same,inhibition,[6],3.34%
same,inhibition,[7],5.86%
same,inhibition,[8],1.64%
same,inhibition,[9],1.14%
same,inhibition,[10],1.58%
same,inhibition,[11],8.73%
same,inhibition,[12],3.75%
same,inhibition,[13],8.67%
same,inhibition,[14],5.58%
same,inhibition,[15],25.8%
same,inhibition,[16],2.99%
same,inhibition,[17],14.5%
same,inhibition,[18],3.13%
same,inhibition,[19],7.32%
same,inhibition,[20],3.92%
CCN1CCC(C(=O)Nc2n[nH]c3nnc(-c4cccc(F)c4F)cc23)CC1,inhibition,[1],0.06%
same,inhibition,[2],-0.39%
same,inhibition,[3],-0.3%
same,inhibition,[4],0.16%
same,inhibition,[5],0.21%
same,inhibition,[6],-1.12%
same,inhibition,[7],0.85%
same,inhibition,[8],0.8%
same,inhibition,[9],0.57%
same,inhibition,[10],-0.76%
same,inhibition,[11],-0.9%
same,inhibition,[12],0.68%
same,inhibition,[13],-0.77%
same,inhibition,[14],0.15%
same,inhibition,[15],0.28%
same,inhibition,[16],1.06%
same,inhibition,[17],2.16%
same,inhibition,[18],-0.71%
same,inhibition,[19],1.38%
same,inhibition,[20],0.8%
